Test results reported in PubChem BioAssay (Tox21).
Records with an inconclusive call do not appear. Unmarked numbers belong to inactive results. The source made the active and inactive calls. Calls follow the shape of the dose curve; as a rule, active = well fitted cell-killing curve with a large enough effect in the repeat runs; inconclusive = weak or mixed curves, or effect the other way; inactive = flat fitted curve, though single readings scatter.

assay: Nuclear factor erythroid 2-related factor 2/antioxidant responsive element (Nrf2/ARE) small molecule agonists: qHTS cell viability counter screen in human keratinocytes (AID 1919968); conditions: KeratinoSens HaCaT ARE cells viability, CellTiter-Fluor, 24 h; series mostly up to 92.4 µM; activity change, negative = cytotoxicity: at the top concentration; also: nearly all actives have a fitted effect of over 55% in size
Description: U.S. Tox21 Program National Center for Advancing Translational Sciences [NCATS] Division of Preclinical Innovation [DPI] U.S. Environmental Protection Agency [EPA] National Institutes of Environmental Health Sciences [NIEHS] National Toxicology Program [NTP] U.S. Food and Drug Administration [FDA] Tox21 Assay Overview: Oxidative stress has been implicated in the pathogenesis of a variety of diseases ranging from cancer to neurodegeneration. The antioxidant response element (ARE) signaling pathway plays an important role in the amelioration of oxidative stress. The KeratinoSens (Givaudan, Switzerland) is an in vitro test method which quantifies luciferase induction as a measure of activation of Keap1-Nrf2-antioxidationt/electrophile response element (ARE) dependant pathway in HaCaT human keratinocytes stably transfected with a selectable plasmid. The KeratinoSens assay is a cell-based assay with a reporter cell line to detect potential skin sensitizers by their ability to induce the Nrf2/ARE-response. The activation of the report gene under culture conditions can be detected by ONE-Glo Luciferase Assay System (Promega, Madison, WI). This cell line has been used to screen the Tox21 10K compound library to identify agonists that induce oxidative stress. The cytotoxicity of the Tox21 compound library against the KS-ARE cell line was tested in parallel by measuring the cell viability using CellTiter- Fluor assay system (Promega, Madison, WI) in the same wells.
Tox21 Assay Protocol Summary: HaCaT derived cell line KeratinoSens were dispensed at 1,500 cells/5uL/well in 1536-well white wall/solid bottom plates using a Multidrop Combi (ThermoFisher Scientific, Waltham, MA) dispenser. After the assay plates were incubated at 37 C/5% CO2 for 5 h, 23 nL of compounds dissolved in DMSO, positive controls or DMSO only was transferred to the assay plate by a pintool workstation (Kalypsys, San Diego, CA). The plates were incubated at 37 C/5% CO2 for 23 h, followed by addition of 1uL/well of CellTiter-Fluor reagent into the assay plates using a Flying Reagent Dispenser (Aurora Discovery, San Diego, CA) for cell viability readout that measures cytotoxicity. After 1 h incubation at 37 C/5% CO2 the fluorescence intensity was measured using a ViewLux (PerkinElmer, Shelton, CT) plate reader.
% is scaled to controls: 0 for no effect and ±100 for the full control effect; potency is read from the fitted curve at half-maximal effect.

| Compound | activity change, negative = cytotoxicity | Potency |
| --- | --- | --- |
| CC(C)(C)OC(=O)c1cccc(N)c1 | 2.97% | – |
| COCC(O)CO (stereo not given) | 0.96% | – |
| CC(O)C(C)O (stereo not given) | -3.89% | – |
| CC(C)NC(=O)c1ccccc1N | -1.5% | – |
| O=C1OC[C@H](Cc2cccc(O)c2)[C@H]1Cc1cccc(O)c1 | 2.51% [at 42.5 µM] | – |
| O=[N+]([O-])c1ccc2nc[nH]c2c1 | – | inactive |
| C=CC(C)(CCC=C(C)C)OC=O (stereo not given) | 1.45% | – |
| CCCCCCCCCCCCCCCC(=O)NCCO | 0.0649% [at 42.5 µM] | – |
| CCCCC(=O)N(C)C | -0.978% | – |
| N[C@H](C(=O)O)c1ccc(O)cc1 | 7.62% [at 19 µM] | – |
| COCCOCCOCCOCCO | 4.47% | – |
| CC(C)(C)NCC(O)c1ccc(O)c(CO)c1 (stereo not given) | – | inactive |
| Cn1c(=O)c2c(ncn2C)n(C)c1=O | – | inactive |
| Nc1ccc(N=Nc2ccccc2)c(N)n1 | – | 30.8 µM (active) |
| CCC(=O)OC(C)(C)C1CC=C(C)CC1 (stereo not given) | 2.45% | – |
| O=C(c1ccccc1)c1ccccc1O | – | inactive |
| C=COCCOCCOCCOC=C | 9.58% | – |
| CC(O)Cn1cnc2c1c(=O)n(C)c(=O)n2C (stereo not given) | -0.374% [at 42.5 µM] | – |
| Cc1ccc(NC(=O)N(C)C)cc1NC(=O)N(C)C | -8.78% | – |
| CCCCCCCCCC/C=C/C#N | 1.62% | – |

| Compound | activity change, negative = cytotoxicity | Potency |
| --- | --- | --- |
| Cc1cncc(C)c1 | 0.33% | – |
| CC(=O)C1(C)CC2=C(CCCC2(C)C)CC1C (stereo not given) | – | inactive |
| COc1cc(CCC(C)=O)ccc1O | 1.11% | – |
| CCOc1ncc(F)c(=O)[nH]1 | -0.936% [at 42.5 µM] | – |
| NC(=O)NNc1ccccc1 | – | inactive |
| C=C(C)[C@@H]1CCC2=CCC[C@@H](C)[C@]2(C)C1 | 3.99% | – |
| NC[C@H](O)c1ccc(O)c(O)c1 | – | inactive |
| CCC(=O)O[C@H]1[C@H](O[C@@H]2[C@@H](C)[C@H](O[C@H]3C[C@@](C)(OC)[C@@H](O)[C@H](C)O3)[C@@H](C)C(=O)O[C@H](CC)[C@@](C)(O)[C@H](O)[C@@H](C)C(=O)[C@H](C)C[C@@]2(C)O)O[C@H](C)C[C@@H]1N(C)C | 0.474% [at 42.5 µM] | – |
| CC1(C)O[C@H]2CC(=O)OC[C@]23[C@H]2CC[C@@]4(C)[C@H](c5ccoc5)OC(=O)[C@H]5O[C@]54[C@]2(C)C(=O)C[C@@H]13 | 3.62% [at 42.5 µM] | – |
| Cc1cccc(C)c1NC(=O)CC12CCCN1CCC2 | 3.94% [at 42.5 µM] | – |
| C/C(Cl)=C/CCl | 5.08% | – |
| c1ccc2ncccc2c1 | – | inactive |
| Cc1ccccc1C | -5.14% | – |
| N#CC1(O)CCCCC1 | 15.1% | – |
| CCCCCC(=O)CC | 3.44% | – |
| COC(=O)c1c(Cl)c(Cl)c(C(=O)OC)c(Cl)c1Cl | – | inactive |
| O=C(O)[C@@H](O)[C@H](O)[C@H](O)[C@@H](O)C(=O)O | -2.96% [at 42.5 µM] | – |
| CC(C#N)(CCC(=O)O)N=NC(C)(C#N)CCC(=O)O (stereo not given) | 0.0448% | – |
| c1c[nH]cn1 | – | inactive |
| NCCNCCNCCN | – | inactive |
